# Assay results reported in PubChem BioAssay (NCI).
# Compounds without any hit were thinned out: in the full panel of roughly 83,000, 20% have a hit.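 Note: values are percent growth. 100 is the growth of untreated cells, values between 100 and 0 indicate rising inhibition; between -100 and 0 indicates cell death.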 Unmarked numbers belong to inactive results. Calls of active or inactive are those of the source. The calls were made as follows: active = growth percent below 10; inactive = the rest.
# How the values were obtained:
# Assay in all cases: NCI-60 one-dose screen, 48 h (100 = growth as untreated, 0 = no growth, -100 = all killed)
# Settings in all cases: 10 µM unless noted
# HCT-15 colon = test system: HCT-15 colon
# SNB-75 CNS = test system: SNB-75 CNS
# SNB-19 CNS = test system: SNB-19 CNS
# U251 CNS = test system: U251 CNS
# PC-3 prostate = test system: PC-3 prostate
# SK-MEL-5 melanoma = test system: SK-MEL-5 melanoma
# UACC-62 melanoma = test system: UACC-62 melanoma
# LOX IMVI melanoma = test system: LOX IMVI melanoma
# SK-MEL-28 melanoma = test system: SK-MEL-28 melanoma
# SK-MEL-2 melanoma = test system: SK-MEL-2 melanoma
# EKVX NSCLC = test system: EKVX NSCLC
# SN12C renal = test system: SN12C renal
# UO-31 renal = test system: UO-31 renal
# TK-10 renal = test system: TK-10 renal
# ACHN renal = test system: ACHN renal
# CAKI-1 renal = test system: CAKI-1 renal
# A498 renal = test system: A498 renal
# CCRF-CEM leukemia = test system: CCRF-CEM leukemia
# MOLT-4 leukemia = test system: MOLT-4 leukemia
SMILES,growth (HCT-15 colon),growth (SNB-75 CNS),growth (SNB-19 CNS),growth (U251 CNS),growth (PC-3 prostate),growth (SK-MEL-5 melanoma),growth (UACC-62 melanoma),growth (LOX IMVI melanoma),growth (SK-MEL-28 melanoma),growth (SK-MEL-2 melanoma),growth (EKVX NSCLC),growth (SN12C renal),growth (UO-31 renal),growth (TK-10 renal),growth (ACHN renal),growth (CAKI-1 renal),growth (A498 renal),growth (CCRF-CEM leukemia),growth (MOLT-4 leukemia)
COc1ccc(C(=O)c2cc3c(N)c(C(=O)Nc4cccc(Cl)c4)sc3nc2C)cc1,21%,-10.1% (active),41.8%,23%,27.9%,9.91% (active),39.3%,48.2%,65.7%,39.8%,39.4%,42.7%,42.7%,49.9%,49.3%,44.1%,-0.876% (active),8.14% (active),20.2%
COc1ccc(NC(=O)c2sc3nc(C)c(C(=O)c4ccc(OC)cc4)cc3c2N)cc1,35.8%,21.2%,65.2%,39.7%,56.4%,35.1%,46.1%,54.2%,64.9%,23%,68.5%,63.8%,45.5%,55%,82.8%,42.6%,-3.91% (active),36%,27.5%
CCc1nc(C)cn1C(=O)OCc1nc2nc(Cl)nc(N3CCOCC3)c2[nH]1,-28.1% (active),1.78% (active),55.8%,-55.3% (active),-63.5% (active),-35.8% (active),-88.4% (active),-80.9% (active),-89.6% (active),-90.9% (active),48.2%,-21.3% (active),-100% (active),-91.5% (active),-100% (active),-80% (active),,-5.27% (active),6.91% (active)
NC(=S)N/N=C(\c1ccc(Cl)cc1)C1CC1,84.3%,83.7%,104%,92.1%,77.9%,89.1%,87.3%,94.2%,98.7%,106%,69.8%,83%,58.7%,102%,88.4%,81.1%,,63.2%,46.9%
CCCCc1ccc(Nc2nnc(SCC(=O)NC(=O)NCC)s2)cc1,99.9%,83%,119%,96%,91%,103%,78.2%,94.1%,105%,90.8%,110%,97%,84.4%,107%,101%,115%,96.6%,78.8%,100%
O=C(O)CCCCCCCCCCCCCCC(=O)O,104%,88.2%,99.1%,93.7%,92.6%,103%,95.1%,98.6%,106%,103%,106%,93.8%,99.8%,90.4%,107%,,,96.1%,103%
CCCCCOc1ccc(/C=N/Nc2cc(C)nc3ccc(Br)cc23)cc1,-91.4% (active),85.5%,43.2%,-65% (active),27.3%,89.1%,93.2%,-92.9% (active),-74.3% (active),105%,76.3%,-88.8% (active),-94.1% (active),19.1%,-26.2% (active),,,3.51% (active),-21.8% (active)
Cc1ccc2[nH]c(=S)n(-c3ccc(S(=O)(=O)Nc4ccc(Cl)nn4)cc3)c(=O)c2c1,101%,97.8%,97.5%,100%,103%,101%,98.5%,100%,108%,106%,97.8%,96.9%,85.2%,100%,104%,90.6%,92.1%,,100%
